For 41 sequences, binding signal results are on record in article PMC6451091, “NextPBM: a platform to study cell-specific transcription factor binding and cooperativity”.

Whole data set: some 3,700 sequences, median “z-score” near 4, cut for the highest 2% near 8.4. The full list was thinned out, with the highest values kept by preference.

Assay [1] has as its target PU.1 (IVT) (UniProt P17947 1-270). As to the kind of experiment: protein-binding microarray (PBM); 20 mM HEPES pH 7.9, 100 mM NaCl, 1 mM DTT, 0.2 mg/mL BSA, 0.02% Triton X-100, 2% milk, 0.4 mg/mL salmon testes DNA; 1 h; temperature not stated; high values mean tight binding. As to conditions: dsDNA, one strand shown. In short, it runs like this: (§1)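 PU.1, full-length and untagged, came from coupled human in vitro transcription/translation and was bound for 1 h to double-stranded DNA microarrays of 20-bp genomic sites and single-nucleotide variants in HEPES pH 7.9, 100 mM NaCl, 2% milk and salmon testes DNA. After antibody detection, the values were taken as z-scores of scanned fluorescence normalised by linear regression.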

For assay [2] the target is unchanged. The assay is described as above. As to conditions: dsDNA, one strand shown. In short, it runs like this: as §1
This is another data set of the same source.

In turn, “GCCTAGCACGAAAAAGGGAACTGGTTGGGGTGCTAGGTCTTGATTCGCTTGACGCTGCTG” yielded a binding signal in assay [1] of 5.22 z-score. Same read-out and setting: the value for “GCCTAGCACGGAAGAAGGAAGTGGGGGCCGTGCTAGGTCTTGATTCGCTTGACGCTGCTG” was 3.66 z-score; that for “GCCTAGCACAGGAGGAGGAAGTGGGGGGAGTGCTAGGTCTTGATTCGCTTGACGCTGCTG” was 4.05 z-score. Still for that read-out and setting: the value for “GCCTAGCACGATAAGAGGAACTGTAAGCTGTGCTAGGTCTTGATTCGCTTGACGCTGCTG” was 3.92 z-score. With “GCCTAGCACTGAGAGGAGAAGTGAAATCTGTGCTAGGTCTTGATTCGCTTGACGCTGCTG”, the binding signal in assay [2] was determined as 1.39 z-score. On the same count and under the same terms, the same measure for “GCCTAGCACCAAATTAGGAACTGATGCGGGTGCTAGGTCTTGATTCGCTTGACGCTGCTG”: 2.14 z-score; for “GCCTAGCACGCTAAGAGGAAGTCCTCTGTGTGCTAGGTCTTGATTCGCTTGACGCTGCTG”: 5.07 z-score. In assay [1], “GCCTAGCACAAAAAAAGGAAGTGAGATAAGTGCTAGGTCTTGATTCGCTTGACGCTGCTG” registered a binding signal of 6.74 z-score. Still for that read-out and setting: the same measure for “GCCTAGCACAAAAAGAGGAAGTGATGATGGTGCTAGGTCTTGATTCGCTTGACGCTGCTG”: 9.07 z-score. Still for that read-out and setting: the same measure for “GCCTAGCACAAAAAGAGGAAGTGGTACAAGTGCTAGGTCTTGATTCGCTTGACGCTGCTG”: 8.76 z-score; for “GCCTAGCACAAAAAAAGGAAGTGGTAGCAGTGCTAGGTCTTGATTCGCTTGACGCTGCTG”: 6.75 z-score. Regarding “GCCTAGCACAAAAAGAGGAAGGGTGGCTGGTGCTAGGTCTTGATTCGCTTGACGCTGCTG”, the binding signal in assay [2] is 4.91 z-score. With “GCCTAGCACAAGAGGAGGAAGTGAGAGAGGTGCTAGGTCTTGATTCGCTTGACGCTGCTG”, the binding signal in assay [1] amounted to 4.33 z-score. The same measure, in the same setting: the same measure for “GCCTAGCACAAAAAGAGGAAGTGAGATGGGTGCTAGGTCTTGATTCGCTTGACGCTGCTG”: 8.88 z-score.

Turning to “GCCTAGCACACAAAGGGGAAGTGCTAGGGGTGCTAGGTCTTGATTCGCTTGACGCTGCTG”, in assay [2], the binding signal is 6.35 z-score. “GCCTAGCACAAAAAGCGGAAGTGCAAAAGGTGCTAGGTCTTGATTCGCTTGACGCTGCTG” returned a binding signal in assay [1] of 8.5 z-score. Same read-out and setting: the value for “GCCTAGCACAAAAAGAGGAAGGGACCCAAGTGCTAGGTCTTGATTCGCTTGACGCTGCTG” was 5.29 z-score. For the sequence “GCCTAGCACAAAAAAAGGAAGTGCTCAAGGTGCTAGGTCTTGATTCGCTTGACGCTGCTG”, the binding signal in assay [2] came to 6.42 z-score.

“GCCTAGCACAAAAGGAGGAAGTGATGATGGTGCTAGGTCTTGATTCGCTTGACGCTGCTG”: in assay [2], the binding signal is 6.55 z-score. In the case of “GCCTAGCACGAAAGGAGGAAGTGAAACTGGTGCTAGGTCTTGATTCGCTTGACGCTGCTG”, in assay [2], the binding signal worked out at 6.19 z-score.

In assay [2], “GCCTAGCACCAAATGAGGAATTGATGCGGGTGCTAGGTCTTGATTCGCTTGACGCTGCTG” showed a binding signal of 2.8 z-score. Turning to “GCCTAGCACCAGAAAAGGAAGTAAGCCACGTGCTAGGTCTTGATTCGCTTGACGCTGCTG”, the binding signal in assay [1] stood at 3.98 z-score. Same read-out and setting: the same measure for “GCCTAGCACAAAAAAAGGAAGTACAGTAAGTGCTAGGTCTTGATTCGCTTGACGCTGCTG”: 6.54 z-score.

In turn, “GCCTAGCACAAAAGAGGGAAGTGACATTCGTGCTAGGTCTTGATTCGCTTGACGCTGCTG” registered a binding signal in assay [2] of 5.89 z-score.

Take “GCCTAGCACAAAAAGAGGAAGTACATTAAGTGCTAGGTCTTGATTCGCTTGACGCTGCTG”: in assay [1], the binding signal was found to be 8.68 z-score. The same measure, in the same setting: the value for “GCCTAGCACAAAAAGAGGAAGTGACTTCAGTGCTAGGTCTTGATTCGCTTGACGCTGCTG” was 8.34 z-score; that for “GCCTAGCACGCAAAGAGGAAGTGACTCAAGTGCTAGGTCTTGATTCGCTTGACGCTGCTG” was 6.81 z-score; that for “GCCTAGCACAAAAAGAGGAAGTGACTCACGTGCTAGGTCTTGATTCGCTTGACGCTGCTG” was 8.49 z-score. Sequence “GCCTAGCACGATTTGAGGAAATGAAACTTGTGCTAGGTCTTGATTCGCTTGACGCTGCTG” showed a binding signal in assay [2] of 3.79 z-score. The sequence “GCCTAGCACAAAAAGGGGAAGTCATCTATGTGCTAGGTCTTGATTCGCTTGACGCTGCTG” had a binding signal in assay [1] of 8.05 z-score. “GCCTAGCACAATATGAGGAAGTGCTCTAGGTGCTAGGTCTTGATTCGCTTGACGCTGCTG” yielded a binding signal in assay [2] of 6.67 z-score.

Take “GCCTAGCACTTACACAGGAAGTGCTGGCAGTGCTAGGTCTTGATTCGCTTGACGCTGCTG”: the binding signal in assay [2] was 2.14 z-score. Sequence “GCCTAGCACAAAAAGAGGAAGTCATTCTTGTGCTAGGTCTTGATTCGCTTGACGCTGCTG” registered a binding signal in assay [1] of 8.71 z-score.

Take “GCCTAGCACAAAAAGAGGAAGAGGCGCTTGTGCTAGGTCTTGATTCGCTTGACGCTGCTG”: the binding signal in assay [1] came out at 5.63 z-score. On the same count and under the same terms, the same measure for “GCCTAGCACAAAAACAGGAAGTCCTATTCGTGCTAGGTCTTGATTCGCTTGACGCTGCTG”: 7.91 z-score; for “GCCTAGCACAAAAAGAGGAAGAGAAACTTGTGCTAGGTCTTGATTCGCTTGACGCTGCTG”: 6.04 z-score.

In assay [1], “GCCTAGCACAAAATGAGGAAGTCATTCTTGTGCTAGGTCTTGATTCGCTTGACGCTGCTG” had a binding signal of 8.35 z-score. The same measure, in the same setting: the value for “GCCTAGCACACAAAGAGGAAGTCCCATTTGTGCTAGGTCTTGATTCGCTTGACGCTGCTG” was 7.29 z-score; that for “GCCTAGCACAAAAAGAGGAAGTCCTATTTGTGCTAGGTCTTGATTCGCTTGACGCTGCTG” was 8.54 z-score.

In the case of “GCCTAGCACAAAAAGAGGAAGTGCTACTTGTGCTAGGTCTTGATTCGCTTGACGCTGCTG”, the binding signal in assay [1] worked out at 8.88 z-score. As for “GCCTAGCACAAAAATAGGAAATGAAAGTAGTGCTAGGTCTTGATTCGCTTGACGCTGCTG”, the binding signal in assay [2] was determined as 3 z-score.
